Screening data (PubChem)
AHR activator: activators of human aryl hydrocarbon receptor; activation, % at 5 µM; AHR-responsive luciferase reporter cells, luminescence; 320,000 compounds, 2.5% hits; P35869; in the data active means activation above about 47%;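 further: 0% = vehicle wells and 100% = reference agonist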
APOBEC3A inh: human APOBEC3A DNA deaminase inhibition | inhibition, % at 20 µM | P31941 | recombinant A3A, FAM/TAMRA ssDNA deamination fluorescence | AID 493011 | 330,000 compounds, 0.41% hits;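 active means at least 40% inhibition at 20 µM here, with at most 30% in a related deaminase screen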;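 further: plate controls were A3A with DMSO for no effect and wells lacking A3A enzyme for full effect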
Target sequence (P31941 whole entry, looked up): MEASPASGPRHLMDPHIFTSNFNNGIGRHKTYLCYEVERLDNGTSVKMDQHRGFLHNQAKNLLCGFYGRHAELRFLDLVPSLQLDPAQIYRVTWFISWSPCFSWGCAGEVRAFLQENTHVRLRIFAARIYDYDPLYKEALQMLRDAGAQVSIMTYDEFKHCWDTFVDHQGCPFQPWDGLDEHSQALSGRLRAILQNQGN
A3G deaminase: inhibitors of human APOBEC3G DNA deaminase; Q9HC16; recombinant A3G, ssDNA deamination FAM/TAMRA fluorescence; inhibition, % at 20 µM; 330,000 compounds, 0.28% hits;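 active means inhibition of at least 40% at 20 µM, with no more than 30% in the related APOBEC3A deaminase screen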;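 further: plate controls were DMSO wells with A3G for no effect and wells lacking A3G enzyme for full effect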
NTR1 agonist: agonists of human neurotensin receptor NTR1. P30989. NTR1-U2OS beta-arrestin-GFP spot imaging, agonist mode. activation, % at 20 µM. 330,000 compounds, 0.17% hits;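 active means activation at or above 40% of the spot to cytoplasm intensity ratio, with at least 20 cells analyzed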;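 further: 0% = DMSO without peptide and 100% = 100 nM NTR1 peptide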
* marks the source's active call; other numbers are inactive results; nt = no result shown. This is a sample that favours compounds with a hit; in the whole collection about 3.2% have one here.

SMILES | AHR activator | APOBEC3A inh | A3G deaminase | NTR1 agonist
Cc1ccc(NC(=O)C2=CC(c3cccs3)=NS(=O)(=O)N2C)cc1 | 64* | 0 | 0 | 4
CCOc1ccc(S(=O)(=O)Nc2cccc(C(=O)NCCCn3ccnc3)c2)cc1 | 4 | -4 | 2 | -1
Cc1cc(C(=O)COC(=O)c2cccc(O)c2)c(C)n1C1CC1 | 3 | -2 | -3 | 0
O=C(Nc1ccc(F)cc1)c1cccnn1 | 51* | 2 | -4 | 1
Cc1ccc(C)c(NC(=O)Nc2ccc3c(c2)OCO3)c1 | 64* | 0 | -3 | 0
NC(=O)/C(=C\c1cccnc1)NC(=O)c1ccccc1 | 0 | 1 | -3 | 2
COc1ccc(C2(C#N)CCC(=O)N2c2ccccc2)cc1 (stereo not drawn) | -4 | -2 | -3 | 4
CCCCN(C(=O)c1ccccc1OCc1ccc(F)cc1)c1c(N)n(CC(C)C)c(=O)[nH]c1=O | -3 | 0 | -2 | 0
COc1cc2c(cc1OC)/C(=C/C(=O)c1cccc([N+](=O)[O-])c1)NCC2 | 79* | 1 | -2 | 8
COc1ccc(CCN2C(=O)c3cccc4cccc(c34)C2=O)cc1OC | 70* | 0 | -3 | 0
CCCOc1ccc(C(F)(F)F)cc1NC(=O)c1cc(C)on1 | 0 | 4 | 0 | 1
Cc1nnc(NC(=O)Nc2cccc(Cl)c2)s1 | 71* | -4 | 2 | 2
FC(F)(F)c1nc2cc3nc4ccccc4[nH]c3cc2n1 | 55* | 6 | 2 | -1
COCC(C)NCc1ccc(OC)c(Br)c1 (stereo not drawn) | 3 | 0 | -7 | -1
O=c1onc(-c2ccc(Cl)cc2Cl)n1-c1cccnc1 | -2 | 3 | -6 | -1
CCN(CC)CCCNC(=O)c1cc2c(-c3ccc(Cl)cc3)nn(C)c2s1 | 54* | -2 | -5 | 7
CC(C)N(Cc1ccccc1)C(=O)CN1C(=O)NC(Cc2ccccc2)(c2ccccc2)C1=O (stereo not drawn) | 2 | 5 | 5 | 1
COc1ccc(N=Nc2c(C)n[nH]c2C)cc1 | 47 | 0 | -2 | -1
CCCc1cc(NCCCn2ccnc2)n2nc(C)c(-c3ccccc3)c2n1 | 63* | -2 | -6 | 0
COc1ccc(CCNc2nc(-c3sc(C)nc3C)cs2)cc1OC | 52* | 0 | 0 | 2
CSc1ccccc1NC(=O)CN(C)C(=O)C1CCN(C(=O)Nc2ccccc2)CC1 | 2 | -2 | -9 | 0
CCC(=O)Nc1nc(NCc2ccccc2OC)n(-c2ccccc2)n1 | 12 | -3 | -10 | 0
O=C(NC(=S)Nc1ccc2c(c1)C(=O)c1ccccc1C2=O)c1ccc(F)cc1 | 25 | 2 | 2 | -1
Cc1nn2c3ccccc3nc2c2ccccc12 | 59* | 1 | 0 | 4
COc1cccc(N(CC(=O)N2CCCCCC2)S(C)(=O)=O)c1 | -4 | -3 | -4 | 0
SMILES | AHR activator | APOBEC3A inh | A3G deaminase | NTR1 agonist
CN(C)S(=O)(=O)Oc1ccsc1C(=O)Nc1cccc(Cl)c1Cl | 60* | 1 | 1 | 0
Cc1ccc(-c2nc3ccccc3c(=O)n2NC(=O)c2cccs2)cc1 | 52* | 2 | -3 | 0
Fc1cccc(Cl)c1/C=C/c1cnc2ccccc2n1 | 66* | 0 | 3 | 0
Oc1cccc2ccc(/C=C/c3cccs3)nc12 | 70* | 4 | -3 | 11
O=C(Cn1ccccc1=O)Nc1ccc(Cl)c(S(=O)(=O)N2CCCCC2)c1 | 1 | -4 | -1 | -1
Cc1cc(C)cc(NC(=O)Nc2ccc3c(c2)N(C)C(=O)CS3)c1 | 71* | -2 | -5 | 22
Cc1c(C(=O)N(C)C(C)c2ccncn2)oc2c(F)cccc12 (stereo not drawn) | 7 | -1 | -4 | 2
CCc1ccc(OCC(=O)N/N=C2\CC(=O)c3ccccc32)cc1 | 62* | -2 | -8 | 2
O=c1c2[nH]c3ccccc3c2ncn1CCN1CCCCC1 | 72* | -2 | -4 | -2
O=C(COC(=O)c1ccc(Cl)c([N+](=O)[O-])c1)Nc1ccccc1OC(F)F | 55* | 1 | -4 | 5
Cc1ccc(C(=O)OCCn2cc(C#N)c(=O)[nH]c2=O)cc1 | 0 | -1 | -4 | 2
Cn1c(C(=O)NC2CCCCC2)cc2c(=O)n(C)c3ccccc3c21 | 3 | -4 | -2 | 3
CCN1CCN(c2ccc(S(=O)(=O)N3CCOCC3)cc2NC(=O)/C=C/c2ccc(C)cc2)CC1 | -3 | 2 | -1 | 0
CCOC(=O)c1c2c3c(c(Cl)ccc3[nH]c1=O)C(=O)c1ccccc1-2 | nt | 2 | 28 | 15
